Holding throughout (assay): log2 fold change, soluble protein after heating vs DMSO (PISA); higher = thermal stabilisation; K562 cells, 10 uM, 30 min; active = over 0.2 and 3.5 SD of the protein, either way, in both replicates (recomputed)
Compound in assay [1]: CC[C@@H]1C(=O)N(C)c2cnc(Nc3ccc(C(=O)NC4CCN(C)CC4)cc3OC)nc2N1C1CCCC1
The procedure, abridged: (§1)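 Quantification of soluble protein used TMTpro 16plex LC-MS/MS, with channel sums equalised. Samples were the supernatant after 21,000xg for 90 min of pooled aliquots from K562 cells (2×10^6 cells/mL) treated with 10 μM compound for 30 min, heated for 3 min over 48°C-58°C, and extracted in PBS with 0.5% NP-40 at 4°C. Values, from duplicates, describe thermal stability against control samples on a log2 fold-change scale.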

Compound in assay [2]: CC[C@@H]1C(=O)N(C)c2cnc(Nc3ccc(C(=O)N[C@H]4CC[C@H](N5CCN(CC6CC6)CC5)CC4)cc3OC)nc2N1C(C)C [volasertib]
The procedure, abridged:
as §1

Compound in assay [3]: CC[C@H](C)N1C=C(C2=C(C=C(C=C21)C3=CN=C(C=C3)N4CCNCC4)C(=O)NCC5=C(C=C(NC5=O)C)C)C
The gist of the method: as §1

Compound in assay [4]: CC[C@H](C)[C@@H](C(=O)N[C@@H]([C@@H](C)O)C(=O)N[C@@H](CC(C)C)C(=O)[C@]1(CO1)C)NC(=O)[C@H]([C@@H](C)CC)N(C)C(=O)C [epoxomicin]
The procedure, abridged:
as §1

Compound in assay [5]: CCn1c(C(=O)N(C2CC2)C2CC2)cc2c3c(ncn3C)c(Nc3cc(C)n(C)n3)nc21
The procedure, abridged:
as §1

Compound in assay [6]: CCn1cc(-c2ccnc3[nH]c(-c4cccc(CN(C)C)c4)cc23)c(-c2ccc(NC(=O)N(C)C)cc2)n1
The procedure, abridged: as §1

Compound in assay [7]: CN(C)CC(=O)Nc1ccc2[nH]c(=O)c3ccccc3c2c1
The procedure, abridged:
as §1

Compound in assay [8]: CN(CCOC1=CC=C(C=C1)C[C@H]2C(=O)NC(=O)S2)C3=CC=CC=N3 (racemic) [rosiglitazone]
The gist of the method:
as §1

Compound in assay [9]: CN1C2=C(C3=C1C(=O)N(N=C3)CC4=CC(=CC=C4)N)SC(=C2)S(=O)C
The gist of the method: as §1

Compound in assay [10]: CN1CCC(CNc2ccc3ncc(-c4cccc(OC(F)(F)F)c4)n3n2)CC1
The gist of the method: as §1

Compound in assay [11]: CN1CCN(CCOc2cc(OC3CCOCC3)c3c(Nc4c(Cl)ccc5c4OCO5)ncnc3c2)CC1 [saracatinib]
The gist of the method:
as §1

Compound in assay [12]: CN1CCN(c2nc(C3=C(c4c[nH]c5ccccc45)C(=O)NC3=O)c3ccccc3n2)CC1 [sotrastaurin]
The gist of the method:
as §1

Compound in assay [13]: CN1CC[C@H](c2c(O)cc(O)c3c(=O)cc(-c4ccccc4Cl)oc23)[C@H](O)C1 [alvocidib]
The procedure, abridged: as §1

Compound in assay [14]: CN1CCc2c(c3ccccc3n2Cc2ccc(C(=O)NO)cc2)C1 [Tubastatin A]
The gist of the method:
as §1

Compound in assay [15]: CNC(=O)C1=CC=CC=C1NC2=NC(=NC=C2Cl)NC3=C(C=C(C=C3)N4CCOCC4)OC
The procedure, abridged:
as §1

Compound in assay [16]: CNC(=O)c1ccc(Nc2ncc(C(F)(F)F)c(NCc3nccnc3N(C)S(C)(=O)=O)n2)cc1 [defactinib]
The gist of the method: as §1

Compound in assay [17]: CNCc1ccc(-c2[nH]c3cc(F)cc4c3c2CCNC4=O)cc1 [rucaparib]
The procedure, abridged:
as §1

Compound in assay [18]: CNc1nc(-c2ccc3c(N)n[nH]c3c2)cc(N2C[C@@H](C(=O)NC3CCCCC3)CC[C@H]2C)n1
The procedure, abridged: as §1

Compound in assay [19]: COC(=O)N[C@@H](C)CNc1nccc(-c2cn(C(C)C)nc2-c2cc(Cl)cc(NS(C)(=O)=O)c2F)n1 [encorafenib]
The gist of the method: as §1

Compound in assay [20]: COC(=O)[C@H](CCSC)NC(=O)C1=C(C=C(C=C1)NC[C@H](CS)N)C2=CC=CC=C2
The procedure, abridged: as §1

Targets with a hit are over-represented here; the source holds about 7,900 in all. About 0.6% of all pairs of compound and target were hits. Values without a mark were called inactive.

UniProt Q14118, sequence (Q14118 whole entry, looked up): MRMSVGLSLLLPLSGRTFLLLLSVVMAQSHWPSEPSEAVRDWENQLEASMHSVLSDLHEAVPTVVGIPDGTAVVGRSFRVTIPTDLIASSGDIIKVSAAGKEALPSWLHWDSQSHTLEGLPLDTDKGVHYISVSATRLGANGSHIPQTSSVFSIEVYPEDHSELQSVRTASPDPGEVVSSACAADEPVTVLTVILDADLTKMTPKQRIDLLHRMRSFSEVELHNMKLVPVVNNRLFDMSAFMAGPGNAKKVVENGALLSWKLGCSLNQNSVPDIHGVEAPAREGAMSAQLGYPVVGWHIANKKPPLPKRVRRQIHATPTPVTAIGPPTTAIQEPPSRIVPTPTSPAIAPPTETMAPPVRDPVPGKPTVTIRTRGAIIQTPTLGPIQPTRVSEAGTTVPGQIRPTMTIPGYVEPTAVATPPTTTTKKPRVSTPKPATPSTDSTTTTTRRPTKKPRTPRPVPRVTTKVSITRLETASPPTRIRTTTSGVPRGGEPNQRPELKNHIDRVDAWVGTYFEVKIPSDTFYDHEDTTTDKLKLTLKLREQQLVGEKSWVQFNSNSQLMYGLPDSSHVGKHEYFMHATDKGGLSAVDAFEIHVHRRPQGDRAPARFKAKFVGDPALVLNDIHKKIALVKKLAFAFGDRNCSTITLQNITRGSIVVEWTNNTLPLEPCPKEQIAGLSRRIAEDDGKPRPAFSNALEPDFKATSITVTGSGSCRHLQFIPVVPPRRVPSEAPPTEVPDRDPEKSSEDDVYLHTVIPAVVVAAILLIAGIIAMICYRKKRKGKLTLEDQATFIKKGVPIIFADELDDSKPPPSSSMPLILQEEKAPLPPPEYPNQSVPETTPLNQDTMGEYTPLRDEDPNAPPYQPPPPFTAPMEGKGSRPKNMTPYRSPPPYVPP
UniProt P26641, sequence (P26641 whole entry, looked up): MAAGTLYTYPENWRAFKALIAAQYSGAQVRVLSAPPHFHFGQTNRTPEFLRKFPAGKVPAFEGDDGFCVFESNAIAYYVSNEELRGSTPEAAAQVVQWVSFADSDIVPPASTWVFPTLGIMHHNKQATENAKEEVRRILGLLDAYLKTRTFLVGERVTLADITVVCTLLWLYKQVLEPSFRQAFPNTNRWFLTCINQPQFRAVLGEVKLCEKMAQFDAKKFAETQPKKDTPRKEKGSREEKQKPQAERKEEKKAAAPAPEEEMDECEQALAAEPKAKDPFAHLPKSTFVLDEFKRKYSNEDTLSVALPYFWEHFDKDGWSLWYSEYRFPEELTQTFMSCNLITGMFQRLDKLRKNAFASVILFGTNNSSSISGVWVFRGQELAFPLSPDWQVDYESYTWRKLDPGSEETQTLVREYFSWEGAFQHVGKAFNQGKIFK
UniProt Q8N6R0, sequence (Q8N6R0 whole entry, looked up): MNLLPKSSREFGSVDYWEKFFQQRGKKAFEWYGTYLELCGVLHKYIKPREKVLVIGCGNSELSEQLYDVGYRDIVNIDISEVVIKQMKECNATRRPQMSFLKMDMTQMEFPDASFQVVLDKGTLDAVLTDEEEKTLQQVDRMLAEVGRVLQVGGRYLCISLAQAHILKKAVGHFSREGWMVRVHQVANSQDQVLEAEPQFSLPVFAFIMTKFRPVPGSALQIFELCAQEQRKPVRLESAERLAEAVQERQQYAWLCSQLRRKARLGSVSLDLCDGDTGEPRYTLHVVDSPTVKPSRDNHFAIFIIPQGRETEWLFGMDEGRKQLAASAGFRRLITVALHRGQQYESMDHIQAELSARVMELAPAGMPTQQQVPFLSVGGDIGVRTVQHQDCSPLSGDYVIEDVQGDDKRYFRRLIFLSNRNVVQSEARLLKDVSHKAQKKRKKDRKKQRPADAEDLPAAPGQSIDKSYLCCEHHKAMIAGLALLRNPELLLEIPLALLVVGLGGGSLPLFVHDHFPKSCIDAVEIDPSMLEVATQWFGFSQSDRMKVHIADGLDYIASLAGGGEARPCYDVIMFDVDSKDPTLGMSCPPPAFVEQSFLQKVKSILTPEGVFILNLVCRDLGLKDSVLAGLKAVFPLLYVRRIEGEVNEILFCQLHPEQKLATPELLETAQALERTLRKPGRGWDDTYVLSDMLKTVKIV
UniProt Q9NQI0, sequence (Q9NQI0 whole entry, looked up): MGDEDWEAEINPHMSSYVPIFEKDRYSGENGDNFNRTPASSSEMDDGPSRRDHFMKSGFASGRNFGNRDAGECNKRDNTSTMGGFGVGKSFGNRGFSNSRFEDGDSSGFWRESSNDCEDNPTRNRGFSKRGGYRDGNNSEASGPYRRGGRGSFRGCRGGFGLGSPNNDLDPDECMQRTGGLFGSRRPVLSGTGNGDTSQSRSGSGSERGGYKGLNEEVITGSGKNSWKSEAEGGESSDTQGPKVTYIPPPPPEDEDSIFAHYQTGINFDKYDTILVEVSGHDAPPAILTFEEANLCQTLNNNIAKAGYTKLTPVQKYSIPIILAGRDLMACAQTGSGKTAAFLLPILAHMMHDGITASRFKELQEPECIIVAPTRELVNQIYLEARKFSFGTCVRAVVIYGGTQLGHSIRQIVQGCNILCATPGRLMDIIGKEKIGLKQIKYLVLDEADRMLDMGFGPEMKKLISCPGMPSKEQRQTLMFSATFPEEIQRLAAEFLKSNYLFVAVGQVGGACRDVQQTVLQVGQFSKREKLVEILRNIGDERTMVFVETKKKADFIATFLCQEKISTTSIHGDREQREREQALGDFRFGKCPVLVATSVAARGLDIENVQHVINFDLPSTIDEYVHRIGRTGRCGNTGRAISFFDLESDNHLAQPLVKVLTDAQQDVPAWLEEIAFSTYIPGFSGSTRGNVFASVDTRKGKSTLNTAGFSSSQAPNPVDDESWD
UniProt Q9C073, sequence (Q9C073 whole entry, looked up): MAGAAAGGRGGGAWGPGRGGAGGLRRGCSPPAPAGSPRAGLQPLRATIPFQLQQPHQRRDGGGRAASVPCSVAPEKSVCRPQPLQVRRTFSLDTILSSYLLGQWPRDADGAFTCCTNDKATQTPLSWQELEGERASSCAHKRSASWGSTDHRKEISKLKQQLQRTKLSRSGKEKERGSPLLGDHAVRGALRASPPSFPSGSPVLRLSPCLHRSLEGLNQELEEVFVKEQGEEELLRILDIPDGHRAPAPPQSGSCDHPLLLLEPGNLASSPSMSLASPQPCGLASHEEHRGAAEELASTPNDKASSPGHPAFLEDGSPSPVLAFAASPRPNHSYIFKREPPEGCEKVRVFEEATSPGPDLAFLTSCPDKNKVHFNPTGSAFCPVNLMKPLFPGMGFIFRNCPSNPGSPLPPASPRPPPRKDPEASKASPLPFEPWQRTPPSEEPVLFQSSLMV
UniProt P98082, sequence (P98082 whole entry, looked up): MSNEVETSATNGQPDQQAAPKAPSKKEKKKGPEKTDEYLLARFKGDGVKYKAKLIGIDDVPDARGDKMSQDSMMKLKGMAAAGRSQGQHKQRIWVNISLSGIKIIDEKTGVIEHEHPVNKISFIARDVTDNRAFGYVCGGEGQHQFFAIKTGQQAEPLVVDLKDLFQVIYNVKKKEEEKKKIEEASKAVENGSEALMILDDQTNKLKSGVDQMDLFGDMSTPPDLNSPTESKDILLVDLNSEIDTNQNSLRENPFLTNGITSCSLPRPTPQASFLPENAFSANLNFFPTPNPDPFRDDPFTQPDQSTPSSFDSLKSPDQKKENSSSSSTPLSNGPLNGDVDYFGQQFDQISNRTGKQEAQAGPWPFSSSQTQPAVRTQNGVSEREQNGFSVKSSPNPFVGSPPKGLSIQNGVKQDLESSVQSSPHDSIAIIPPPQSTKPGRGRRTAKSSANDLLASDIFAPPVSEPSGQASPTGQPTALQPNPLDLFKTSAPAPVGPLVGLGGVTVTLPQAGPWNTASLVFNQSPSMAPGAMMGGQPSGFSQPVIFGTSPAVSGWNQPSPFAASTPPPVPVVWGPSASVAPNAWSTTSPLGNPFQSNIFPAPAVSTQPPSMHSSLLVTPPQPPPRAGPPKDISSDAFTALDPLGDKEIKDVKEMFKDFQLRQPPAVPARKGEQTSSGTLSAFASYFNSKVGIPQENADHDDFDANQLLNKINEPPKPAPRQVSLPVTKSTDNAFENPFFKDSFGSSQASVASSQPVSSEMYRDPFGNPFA

For DAB2 (UniProt P98082), the log2 fold change in assay [1] was -0.204; in assay [2], -0.289 (active); in [3], 0.042; in [4] it was -0.004; in [5], -0.014; in assay [6], 0.022. The log2 fold change in assay [7] was 0.132; in assay [8], 0.032; in assay [9], 0.032; in assay [10] it was -0.111; in [11], -0.044; in assay [12], 0.009. The log2 fold change is -0.084 in [13]; 0.139 in [14]; 0.031 in assay [15]; -0.026 in assay [16]; 0.043 in [17]; 0.05 in [18]. For the same target, the log2 fold change in assay [19] is 0.077; in assay [20], -0.13.

Take EEF1AKNMT (UniProt Q8N6R0): the log2 fold change in assay [1] was -0.082; in [2] it was -0.564 (active); in [3] it was 0.111; in [4], 0.012; in [5], -0.038; in [6] it was 0.134. In addition, the log2 fold change in assay [7] is 0.092; in assay [8] it was 0.022; in assay [9], 0.075; in assay [10], -0.095; in assay [11], -0.063; in [12], -0.174. Further, the log2 fold change was -0.039 in assay [13]; -0.004 in assay [14]; 0.063 in assay [15]; -0.068 in assay [16]; 0.115 in assay [17]; 0.059 in assay [18]. For the same target, the log2 fold change in assay [19] was 0.095; in assay [20], -0.182.

As to EEF1G isoform 2 (UniProt P26641), the log2 fold change in assay [1] was -0.164; in assay [2], -0.364 (active); in [3], 0.075; in assay [4], 0.008; in assay [5], -0.012; in assay [6], -0.005. Further, the log2 fold change in assay [7] was 0.022; in [8] it was 0.005; in assay [9], 0.011; in [10], 0.016; in assay [11], -0.012; in assay [12] it was -0.041. Besides, the log2 fold change is -0.044 in assay [13]; -0.008 in [14]; 0.075 in assay [15]; -0.051 in [16]; 0.045 in assay [17]; 0.02 in [18]. Moreover, the log2 fold change in [19] is 0.076; in assay [20] it was -0.047.

Turning to DDX4 (UniProt Q9NQI0), the log2 fold change is 0.139 in assay [1]; -0.006 in assay [2]; 0.067 in assay [3]; -0.113 in assay [4]; -0.223 in [5]; 0.047 in assay [6]. Also, the log2 fold change was -0.414 in [7]; 0.097 in assay [8]; 0.025 in [9]; -0.844 in assay [10]; -0.342 in assay [11]; 0.209 in [12]. Further, the log2 fold change was 0.206 in assay [13]; 0.102 in assay [14]; -0.097 in assay [15]; 0.11 in assay [16]; 0.543 in assay [17]; -0.095 in assay [18]. In addition, the log2 fold change in assay [19] was 0.121; in assay [20] it was 0.067.

With FAM117A (UniProt Q9C073), the log2 fold change in [1] is 0.001; in assay [2] it was 0.129; in assay [3] it was 0.071; in assay [4], 0.091; in assay [5], 0.006; in assay [6] it was -0.025. For the same target, the log2 fold change in assay [7] is 0.028; in [8] it was 0.015; in assay [9], -0.008; in [10] it was -0.182; in assay [11], -0.019; in [12] it was 0.009. Besides, the log2 fold change in [13] was -0.077; in assay [14] it was 0.058; in assay [15] it was -0.268 (active); in [16] it was -0.141; in assay [17], -0.079; in assay [18] it was 0.083. Moreover, the log2 fold change in assay [19] is -0.023; in assay [20], 0.009.

Regarding DAG1 (UniProt Q14118), the log2 fold change was 0.149 in [1]; 0.048 in [2]; -0.008 in assay [3]; 0.023 in [4]; -0.039 in assay [5]; -0.044 in assay [6]. Moreover, the log2 fold change in assay [7] was 0.012; in assay [8], -0.007; in assay [9], -0.075; in assay [10] it was 0.243 (active); in assay [11] it was -0.033; in [12], 0.1. Besides, the log2 fold change in assay [13] was -0.026; in assay [14] it was -0.021; in assay [15], -0.093; in [16], -0.032; in [17], -0.014; in assay [18] it was 0.052. Further, the figures for the log2 fold change in assay [19] and in assay [20] were 0.002 and 0.007, respectively.

For the origin of these results see the supplement of paper PMC10849652.
